Article PMC11062922 (Nature Chemical Biology, 2023)
Where two headings read alike, the source gives them in different places.

Legend:
Design in all cases: species or system human, MV4-11 + K-562 + COLO205 + SK-N-BE2 + OVCAR-8
ULK1 = conditions: read-out: apparent Kd, n = 1
PIP4K2C = conditions: read-out: apparent Kd, n = 1
MAP4K2 = conditions: read-out: apparent Kd, n = 1
VDAC3 = conditions: read-out: apparent Kd, n = 1
GRK6 = conditions: read-out: apparent Kd, compound concentrations: 100 nM and 1000 nM (sheet 'Samples'), n = 1
MYLK3 = conditions: read-out: apparent Kd, compound concentrations: 100 nM and 1000 nM (sheet 'Samples'), n = 1
ERN1 = conditions: read-out: apparent Kd; compound concentrations: 100 nM and 1000 nM (sheet 'Samples'), CATDS: 1.5593168360276599E-2; n = 1
ERN2 = conditions: read-out: apparent Kd, compound concentrations: 100 nM and 1000 nM (sheet 'Samples'), n = 1
MAP4K1 = conditions: read-out: apparent Kd, n = 1
ICK = conditions: read-out: apparent Kd; compound concentrations: 100 nM and 1000 nM (sheet 'Samples'), CATDS: 0.109854156237019; n = 1
ULK3 = conditions: read-out: apparent Kd, n = 1
MELK = conditions: read-out: apparent Kd, n = 1
PRKX;PRKY = conditions: read-out: apparent Kd, compound concentrations: 100 nM and 1000 nM (sheet 'Samples'), n = 1
PIK3C3 = conditions: read-out: apparent Kd, n = 1
PAK4 = conditions: read-out: apparent Kd, n = 1
ATM = conditions: read-out: apparent Kd, n = 1
FER = conditions: read-out: apparent Kd, n = 1
RPS6KA6 = conditions: read-out: apparent Kd, n = 1
IKBKE = conditions: read-out: apparent Kd; compound concentrations:100 nM and 1000 nM (sheet 'Samples'); n = 1
MAP3K1 = conditions: read-out: apparent Kd; compound concentrations: 100 nM and 1000 nM (sheet 'Samples'), CATDS: 0.17625774536474501; n = 1
[1] = compound concentrations:100 nM and 1000 nM (sheet 'Samples')

Compound: CN1C(=O)c2ccccc2N(C)c2nc(Nc3cnn(C4CCNCC4)c3)ncc21 [XMD-17-51]
- potency estimated from few doses (ULK1; compound concentrations: 100 nM and 1000 nM (sheet 'Samples'), CATDS: 5.3093581497725799E-2): 45.5 nM

Compound: COc1ccc(CNC(=O)NC2CCN(c3ccnc(Nc4cc(OC)c(OC)c(OC)c4)n3)C2)cc1 (centres unmarked) [GSK1379748A]
- potency estimated from few doses (PIP4K2C; compound concentrations: 100 nM and 1000 nM (sheet 'Samples'), CATDS: 0.31006537475482299): 2120 nM

Compound: CS(=O)(=O)Cc1ccc(Nc2nccc(-c3c(-c4cccc(NC(=O)C5CCCCC5)c4)nn4ncccc34)n2)cc1 [GSK350559A]
- potency estimated from few doses (MAP4K2; [1]): 1890 nM
- potency estimated from few doses (PIP4K2C; [1]): 136 nM
- potency estimated from few doses (VDAC3; [1]): 2030 nM

Compound: Cl.Cl.Cl.c1ccc(Oc2ccc(Nc3ccnc4cc(-c5ccc(CN6CCNCC6)o5)ccc34)cc2)nc1.c1ccc(Oc2ccc(Nc3ccnc4cc(-c5ccc(CN6CCNCC6)o5)ccc34)cc2)nc1 [GW567142A]
- potency estimated from few doses (GRK6; CATDS: 1.87269868098595E-2): 1430 nM
- potency estimated from few doses (MYLK3; CATDS: 1.6491067951183699E-2): 2320 nM
- potency estimated from few doses (VDAC3; compound concentrations: 100 nM and 1000 nM (sheet 'Samples'), CATDS: 1.74915256837203E-2): 1830 nM

Compound: CC(C)c1nc(-c2cccc(NS(=O)(=O)c3ccccc3)c2)c(-c2ccnc(Nc3ccc4c(c3)CN(C)CC4)n2)s1 [GSK1649598A]
- potency estimated from few doses (ERN1): 758 nM
- potency estimated from few doses (ERN2; CATDS: 3.39417380215319E-2): 124 nM
- potency estimated from few doses (MAP4K1; compound concentrations: 100 nM and 1000 nM (sheet 'Samples'), CATDS: 1.9870950610889799E-2): 381 nM

Compound: Cn1cc(C2=C(c3cn(CCCO)c4ccccc34)C(=O)NC2=O)c2ccccc21 [RO0317377-000]
- potency estimated from few doses (ICK): 1460 nM

Compound: Cc1cccc(-c2cc(-c3c[nH]nc3-c3ccccn3)ccn2)c1 [GW679395X]
- potency estimated from few doses (ULK3; [1]): 1450 nM

Compound: O=C1N=C(NCCc2cccc(F)c2)S/C1=C\c1ccc2ncccc2c1 [RO4508344-000]
- potency estimated from few doses (ERN2; CATDS: 7.9069869208326996E-2): 1660 nM

Compound: CC(C)c1cc(-c2ccc3c(N)n[nH]c3c2)nc(N)n1 [GSK2250882A]
- potency estimated from few doses (MELK; [1]): 1300 nM

Compound: O=C1N=C(NCC(CO)c2ccccc2)S/C1=C\c1ccc2ncccc2c1 (centres unmarked) [RO4582641-000]
- potency estimated from few doses (PRKX;PRKY; CATDS: 6.1310776599809498E-2): 1910 nM

Compound: CCc1nc(-c2cccc(N(C)S(=O)(=O)c3ccccc3)c2)c(-c2ccnc(Nc3ccc(N4CCN(C(C)=O)CC4)nc3)n2)s1 [GSK1645895A]
- potency estimated from few doses (PIK3C3; compound concentrations: 100 nM and 1000 nM (sheet 'Samples'), CATDS: 0.15936807020930999): 1340 nM

Compound: Cc1cccc(Nc2nc(NCCN)ncc2C(N)=O)c1 [GSK1292139B]
- potency estimated from few doses (MAP4K2; compound concentrations: 100 nM and 1000 nM (sheet 'Samples'), CATDS: 7.8363425236556997E-2): 1110 nM
- potency estimated from few doses (PAK4; compound concentrations: 100 nM and 1000 nM (sheet 'Samples'), CATDS: 9.0340207585202004E-2): 778 nM

Compound: O=C1N=C(NCc2ccccc2)S/C1=C\c1ccc2ncccc2c1 [RO4442080-000]
- potency estimated from few doses (MYLK3; CATDS: 7.9842207059825906E-2): 1930 nM
- potency estimated from few doses (PRKX;PRKY; CATDS: 0.10891085030607001): 835 nM

Compound: O=C1N=C(NCc2cccs2)SC1Cc1ccc2ncccc2c1 (centres unmarked) [RO4629078-000]
- potency estimated from few doses (ATM; compound concentrations: 100 nM and 1000 nM (sheet 'Samples'), CATDS: 2.5456508312119999E-2): 123 nM
- potency estimated from few doses (FER; compound concentrations: 100 nM and 1000 nM (sheet 'Samples'), CATDS: 1.87753699623531E-2): 195 nM
- potency estimated from few doses (GRK6; CATDS: 8.7219841617169405E-3): 974 nM
- potency estimated from few doses (MELK; compound concentrations: 100 nM and 1000 nM (sheet 'Samples'), CATDS: 7.0296492391178304E-3): 2190 nM
- potency estimated from few doses (MYLK3; CATDS: 7.0392832090842503E-3): 2170 nM
- potency estimated from few doses (PAK4; compound concentrations: 100 nM and 1000 nM (sheet 'Samples'), CATDS: 1.27068399594295E-2): 391 nM
- potency estimated from few doses (PIP4K2C; compound concentrations: 100 nM and 1000 nM (sheet 'Samples'), CATDS: 1.8402634239812199E-2): 201 nM
- potency estimated from few doses (PRKX;PRKY; CATDS: 7.8908157683285005E-3): 1350 nM
- potency estimated from few doses (RPS6KA6; compound concentrations: 100 nM and 1000 nM (sheet 'Samples'), CATDS: 1.4576364077707399E-2): 301 nM
- potency estimated from few doses (ULK1; compound concentrations: 100 nM and 1000 nM (sheet 'Samples'), CATDS: 1.26661320847058E-2): 394 nM
- potency estimated from few doses (ULK3; compound concentrations: 100 nM and 1000 nM (sheet 'Samples'), CATDS: 7.6579624487381603E-3): 1510 nM

Compound: CCn1cc(-c2ccnc3[nH]c(-c4cccc(CN(C)C)c4)cc23)c(-c2ccc(NC(=O)N(C)C)cc2)n1 [GSK1070916]
- potency estimated from few doses (IKBKE): 1960 nM
- potency estimated from few doses (PIK3C3; [1]): 1500 nM

Compound: COc1cccc(-n2cnc3c(N/N=C/c4ccncc4)ncnc32)c1 [GW813360X]
- potency estimated from few doses (MAP3K1): 1040 nM

Compound: Cn1cc(-c2cnc(N)c3c(-c4ccc5c(c4)CCN5C(=O)Cc4ccccc4)csc23)cn1 [GSK2593074A]
- potency estimated from few doses (MAP4K1; [1]): 1630 nM

Compound: Cl.Cn1c(=O)c(Cc2ccc(F)cc2F)cc2cnc(NC3CCOCC3)nc21 [RO3308757-001]
- potency estimated from few doses (ATM; [1]): 247 nM
- potency estimated from few doses (FER; [1]): 302 nM
- potency estimated from few doses (PAK4; [1]): 1650 nM
- potency estimated from few doses (RPS6KA6; [1]): 599 nM
- potency estimated from few doses (ULK1; [1]): 1550 nM
